Results as given in PubChem BioAssay (Tox21).
Several values for one entry are separate records, joined by “and”; a condition that tells them apart may be missing. Equal values may be shown once. A number with no mark means an inactive call. Results filed as inconclusive are left out. Entries that show only a call come without a potency. Activity calls are given as the source filed them. Unless noted, the call rests on the fitted dose curve; in most records, active means well fitted curve in the direction sought with a large enough effect in the repeat runs; inconclusive means weak or mixed curves; inactive means no such curve, though single readings can be large; an effect the other way counts as inactive or inconclusive.

Legend:
[1] = qHTS assay to identify small molecule antagonists of the estrogen receptor alpha (ER-alpha) signaling pathway using the BG1 cell line in the presence of 0.1 nM 17-beta-estradiol - cell viability counter screen (AID 1259241); further: nearly all actives have a fitted effect of over 40% in size; further: potency means the concentration at half of the fitted maximal effect
Outline: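 CellTiter-Fluor read (30 min, 37C) on ER-alpha/ERE-luc VM7Luc4E2 cells; 22 hr compound treatment; agonist 0.1 nM E2 final; same-well multiplex.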

[2] = qHTS assay to identify small molecule antagonists of the androgen receptor (AR) signaling pathway using the MDA cell line in the presence of 0.5 nM R1881 - cell viability counter screen (AID 1259242); further: nearly all actives have a fitted effect of over 45% in size
Outline: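 Cytotoxicity toward MDA-kb2 cells is measured by CellTiter-Fluor live-cell protease fluorescence after 16 hr compound exposure at 37C in the presence of 0.5 nM R1881 stimulator.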

[3] = qHTS assay to identify small molecule HDAC inhibitors (AID 1259364); further: top concentration of the series differs between compounds; nearly all actives have a fitted effect of over 45% in size
Outline: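 Homogeneous cell-based luminescent assay of endogenous class I/II HDAC activity; HCT-116 cells, 2 h compound exposure, 30 min HDAC-Glo development at RT.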

[4] = qHTS assay to identify small molecule HDAC inhibitors - cell viability counter screen (AID 1259365); further: series mostly up to about 92 µM; nearly all actives have a fitted effect of over 50% in size
Outline: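 To flag cytotoxic hits, 1,500 wild-type HCT-116 cells per well, plated the day before, receive test compounds for 2hr at 37 C before CellTiter-Glo reagent and a luminescence read.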

[5] = qHTS assay to identify small molecule agonists of the sonic hedgehog signaling (Shh) pathway - cell viability counter screen (AID 1259366); further: nearly all actives have a fitted effect of over 50% in size; further: potency means the concentration at half of the fitted maximal effect
Outline: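 Fluorescence from CellTiter-Fluor reports live cells in this counter screen. NIH/3T3-derived Gli1-Luc reporter cells receive test compounds for 24hr at 37C; reagent goes in at 23hr.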

[6] = qHTS assay to identify small molecule antagonists of the sonic hedgehog signaling (Shh) pathway - cell viability counter screen (AID 1259367); further: nearly all actives have a fitted effect of over 55% in size; further: potency means the concentration at half of the fitted maximal effect
Outline: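 NIH/3T3-derived Gli1-Luc reporter cells, 2,000/well, plated 4 hr before compound addition, then stimulated with conditioned medium for 24 hr at 37C. Viability measured in the same wells by CellTiter-Fluor fluorescence, reagent added at 23 hr for 1 hr.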

[7] = qHTS assay to identify small molecule agonists of the sonic hedgehog signaling (Shh) pathway (AID 1259368; calls by dose curve;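 further: NIH/3T3-derived 3T3Gli1-Luc cells carrying a stable Gli1-driven firefly luciferase reporter; series mostly up to about 92 µM; nearly all actives have a fitted effect of over 15% in size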)
Outline: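 Steps: seed 3T3 Gli1-Luc cells, incubate 4 hr at 37 C, pin-transfer compounds in DMSO alongside a positive control, incubate 24 hr, add luciferase detection reagent, wait 30 min at room temperature, read luminescence.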

[8] = qHTS assay to identify small molecule antagonists of the sonic hedgehog signaling (Shh) pathway (AID 1259369; calls by dose curve; further: nearly all actives have a fitted effect of over 45% in size; further: potency means the concentration at half of the fitted maximal effect)
Outline: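 Inhibition of Shh signalling is measured as reduced Gli1-response-element firefly luciferase output in an NIH/3T3-derived stable reporter clone stimulated with conditioned medium for 24hr.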

[9] = biological target: Androgen receptor (Homo sapiens) (UniProt P10275); experiment: qHTS assay to identify small molecule antagonists of the androgen receptor (AR) signaling pathway using the MDA cell line in the presence of 0.5 nM R1881 (AID 1259243); further: nearly all actives have a fitted effect of over 50% in size; further: potency means the concentration at half of the fitted maximal effect
Outline: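 Steps: seed MDA-kb2 cells, incubate 5 hr at 37C; pin-transfer compounds in DMSO; add R1881 to 0.5 nM final; incubate 16 hr; add ONE-Glo, wait 30 min at room temperature; read luminescence.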

[10] = biological target: Estrogen receptor (Homo sapiens) (UniProt P03372); experiment: qHTS assay to identify small molecule antagonists of the estrogen receptor alpha (ER-alpha) signaling pathway using the BG1 cell line in the presence of 0.1 nM 17-beta-estradiol (AID 1259244); further: nearly all actives have a fitted effect of over 50% in size; further: potency means the concentration at half of the fitted maximal effect
Outline: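 After 5 days in hormone-depleted medium (charcoal-stripped serum, no phenol red), VM7Luc4E2 cells were seeded, incubated 24 h, then co-treated with compound and 0.1 nM (final) estradiol for 22 h before luminescence detection.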

Androgen receptor (Homo sapiens), sequence (P10275 whole entry, looked up): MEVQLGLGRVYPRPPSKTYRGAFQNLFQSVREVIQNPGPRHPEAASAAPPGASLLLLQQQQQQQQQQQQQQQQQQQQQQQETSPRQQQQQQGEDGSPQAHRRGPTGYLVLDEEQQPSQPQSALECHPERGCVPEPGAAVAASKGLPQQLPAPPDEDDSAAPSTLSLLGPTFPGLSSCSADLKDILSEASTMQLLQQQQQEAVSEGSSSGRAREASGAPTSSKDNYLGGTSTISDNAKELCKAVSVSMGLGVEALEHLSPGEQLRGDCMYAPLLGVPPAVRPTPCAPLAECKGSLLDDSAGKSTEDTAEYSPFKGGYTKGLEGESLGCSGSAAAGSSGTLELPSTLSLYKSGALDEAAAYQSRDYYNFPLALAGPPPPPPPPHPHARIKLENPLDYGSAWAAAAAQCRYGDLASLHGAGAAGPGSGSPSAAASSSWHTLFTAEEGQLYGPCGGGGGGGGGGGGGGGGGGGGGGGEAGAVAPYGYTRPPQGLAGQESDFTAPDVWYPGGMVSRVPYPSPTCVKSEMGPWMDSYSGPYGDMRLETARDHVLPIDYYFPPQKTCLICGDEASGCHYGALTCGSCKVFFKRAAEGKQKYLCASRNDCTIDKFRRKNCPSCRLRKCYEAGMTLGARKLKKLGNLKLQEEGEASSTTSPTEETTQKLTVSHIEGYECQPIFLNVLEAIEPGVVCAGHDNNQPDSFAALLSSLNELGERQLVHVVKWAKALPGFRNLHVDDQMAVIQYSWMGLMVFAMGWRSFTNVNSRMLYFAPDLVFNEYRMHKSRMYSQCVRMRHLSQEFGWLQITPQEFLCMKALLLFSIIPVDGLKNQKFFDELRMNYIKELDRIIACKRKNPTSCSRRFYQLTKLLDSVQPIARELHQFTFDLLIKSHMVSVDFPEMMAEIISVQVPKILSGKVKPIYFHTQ
Estrogen receptor (Homo sapiens), sequence (P03372 whole entry, looked up): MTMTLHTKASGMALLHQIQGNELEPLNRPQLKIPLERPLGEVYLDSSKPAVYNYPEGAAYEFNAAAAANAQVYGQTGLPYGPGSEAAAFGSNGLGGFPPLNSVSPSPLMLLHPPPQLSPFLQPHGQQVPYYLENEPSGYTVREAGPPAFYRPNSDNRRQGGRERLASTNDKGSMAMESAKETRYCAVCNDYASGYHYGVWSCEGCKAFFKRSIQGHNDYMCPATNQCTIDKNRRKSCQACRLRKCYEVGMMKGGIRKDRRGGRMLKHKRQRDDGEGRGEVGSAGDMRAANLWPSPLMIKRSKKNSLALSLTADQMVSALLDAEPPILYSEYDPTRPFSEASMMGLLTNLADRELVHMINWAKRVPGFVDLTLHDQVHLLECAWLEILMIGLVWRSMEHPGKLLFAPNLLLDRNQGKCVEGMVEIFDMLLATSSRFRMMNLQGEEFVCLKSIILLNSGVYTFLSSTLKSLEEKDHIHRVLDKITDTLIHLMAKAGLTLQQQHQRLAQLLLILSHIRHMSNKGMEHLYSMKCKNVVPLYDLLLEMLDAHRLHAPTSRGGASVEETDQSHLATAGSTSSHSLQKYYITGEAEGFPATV

SMILES	Potency [1]	Potency [2]	Potency [3]	Potency [4]	Potency [5]	Potency [6]	Potency [7]	Potency [8]	Potency [9]	Potency [10]	activity change, negative = cytotoxicity [4]	activity change [7]
CC(C)OS(C)(=O)=O	inactive	inactive	inactive	inactive	inactive	inactive	inactive	inactive				
Cc1cc(C(C)(C)c2cc(C)c(O)c(C)c2)cc(C)c1O	inactive	inactive	inactive	inactive		inactive	inactive	inactive				
ClCc1ccccc1CCl	inactive	inactive	inactive	inactive	inactive	inactive	inactive					
CCOP(=S)(OCC)SCCS(=O)(=O)CC	inactive	inactive	inactive	inactive			inactive					
O=c1oc2ccccc2c(O)c1Cc1c(O)c2ccccc2oc1=O	inactive	inactive	inactive	inactive	inactive	inactive	inactive	inactive				
O=S(=O)(c1ccc(Cl)cc1)c1ccc(Cl)cc1	inactive	inactive	inactive	inactive	inactive	inactive	inactive					
CC(=[OH+])/C=C(/C)[O-].CC(=[OH+])/C=C(\C)[O-].CC(=[OH+])/C=C(\C)[O-].[Al]	inactive	inactive	inactive	inactive	inactive	inactive	inactive	inactive				
Nc1ccc(Sc2ccc(N)cc2)cc1	inactive	inactive	inactive		inactive	inactive	inactive					
BrC(Br)C(Br)(Br)Br	inactive	inactive	inactive	inactive		inactive	inactive	61.5 µM (active)				
Oc1cc(Cl)c(Cl)c(Cl)c1	inactive			inactive	inactive		inactive	13 µM (active)	46.1 µM (active)	41 µM (active)		
CN(C)[C@@H]1C(=O)C(C(N)=O)=C(O)[C@@]2(O)C(=O)C3=C(O)c4c(O)ccc(Cl)c4[C@@](C)(O)[C@H]3C[C@@H]12	inactive	inactive		inactive	inactive	inactive	inactive	55.6 µM (active)				
O=[N+]([O-])c1c2ccccc2cc2ccccc12	inactive	inactive		inactive			inactive					
C[C@H]1O[C@@H](O[C@H]2[C@@H](O)C[C@H](O[C@H]3[C@@H](O)C[C@H](O[C@H]4CC[C@@]5(C)[C@H](CC[C@@H]6[C@@H]5CC[C@]5(C)[C@@H](C7=CC(=O)OC7)CC[C@]65O)C4)O[C@@H]3C)O[C@@H]2C)C[C@H](O)[C@@H]1O	inactive		inactive	inactive	inactive	inactive	inactive	inactive	inactive	inactive		
N#Cc1c(-c2ccc(Cl)cc2)[nH]c(C(F)(F)F)c1Br	inactive		inactive	inactive		27.3 µM (active)	inactive	0.77 µM (active)	0.433 µM (active)	0.611 µM (active)		
c1ccc(OCC2CO2)cc1 (stereo unspecified)	inactive	inactive	inactive		inactive	inactive	inactive	inactive				
N#CCCO	inactive		inactive		inactive	inactive	inactive		inactive	inactive		
C[CH2][Hg][N]1C(=O)C2C(C1=O)C1(Cl)C(Cl)=C(Cl)C2(Cl)C1(Cl)Cl (stereo unspecified)	13 µM (active)				7.3 µM (active)			14.6 µM (active)	7.3 µM (active)		-3.87% [at 19 µM]	-11.5% [at 18.9 µM, hits give high values]
ClC1=C(Cl)C2(Cl)C3C(Cl)C(Cl)CC3C1(Cl)C2(Cl)Cl (stereo unspecified)	inactive		inactive	inactive	43.1 µM (active) and 61.1 µM (active)	inactive	inactive	inactive	60.9 µM (active) and 48.6 µM (active)	inactive		
Cc1cc(SCc2sc(-c3ccc(C(F)(F)F)c(F)c3)nc2C)ccc1OCC(=O)O	inactive	inactive		inactive	43.3 µM (active)	30.6 µM (active)	inactive					
c1ccc2c(c1)OCC(C1=NCCN1)O2 (stereo unspecified)	inactive	inactive				2.11 µM (active)	inactive	0.376 µM (active)				
N#CSCSC#N	70.1 µM (active)			inactive	11.1 µM (active) and 6.79 µM (active)	12.5 µM (active) and 13.5 µM (active)	inactive	2.79 µM (active) and 2.41 µM (active)	49.6 µM (active)			
Oc1ccc(C2(c3ccc(O)cc3)CCCCC2)cc1	inactive	inactive	inactive		25.9 µM (active)		inactive	46 µM (active)				
